Experiment [1] addresses Nuclear receptor coactivator 3 (Homo sapiens) (UniProt Q9Y6Q9). Description: NCOA3 GAL4-fusion reporter inhibition – cell-based, luminescence, quadruplicate, confirmation (AID 588792).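 Also: 0% = DMSO treated cells and 100% = gossypol at 36 µM.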 Conditions: HEK293 GAL4-SRC3 luciferase reporter, at 3.6 µM, hits give high values. (In a reporter assay the amount or activity of a reporter protein is the signal.)
Experiment [2] concerns transactivating tegument protein VP16 (Human herpesvirus 1), Gal4-VP16 luciferase reporter. Description: repression of VP16-driven luciferase reporter – cell-based, luminescence, high throughput, counter-screen for SRC3 inhibitor project (AID 588794; in the data active = inhibition above about 30%). The settings on record: mammalian cells, at 3.6 µM, hits give high values.

Values without a mark were called inactive. The source made the active and inactive calls.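 The calls were made as follows, unless noted: active = mean inhibition over 43.08%, the solvent-only control mean plus 3 SD; inactive = the rest.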

Chain of Nuclear receptor coactivator 3 (Homo sapiens) (Q9Y6Q9 whole entry, looked up, the tested form may be a part): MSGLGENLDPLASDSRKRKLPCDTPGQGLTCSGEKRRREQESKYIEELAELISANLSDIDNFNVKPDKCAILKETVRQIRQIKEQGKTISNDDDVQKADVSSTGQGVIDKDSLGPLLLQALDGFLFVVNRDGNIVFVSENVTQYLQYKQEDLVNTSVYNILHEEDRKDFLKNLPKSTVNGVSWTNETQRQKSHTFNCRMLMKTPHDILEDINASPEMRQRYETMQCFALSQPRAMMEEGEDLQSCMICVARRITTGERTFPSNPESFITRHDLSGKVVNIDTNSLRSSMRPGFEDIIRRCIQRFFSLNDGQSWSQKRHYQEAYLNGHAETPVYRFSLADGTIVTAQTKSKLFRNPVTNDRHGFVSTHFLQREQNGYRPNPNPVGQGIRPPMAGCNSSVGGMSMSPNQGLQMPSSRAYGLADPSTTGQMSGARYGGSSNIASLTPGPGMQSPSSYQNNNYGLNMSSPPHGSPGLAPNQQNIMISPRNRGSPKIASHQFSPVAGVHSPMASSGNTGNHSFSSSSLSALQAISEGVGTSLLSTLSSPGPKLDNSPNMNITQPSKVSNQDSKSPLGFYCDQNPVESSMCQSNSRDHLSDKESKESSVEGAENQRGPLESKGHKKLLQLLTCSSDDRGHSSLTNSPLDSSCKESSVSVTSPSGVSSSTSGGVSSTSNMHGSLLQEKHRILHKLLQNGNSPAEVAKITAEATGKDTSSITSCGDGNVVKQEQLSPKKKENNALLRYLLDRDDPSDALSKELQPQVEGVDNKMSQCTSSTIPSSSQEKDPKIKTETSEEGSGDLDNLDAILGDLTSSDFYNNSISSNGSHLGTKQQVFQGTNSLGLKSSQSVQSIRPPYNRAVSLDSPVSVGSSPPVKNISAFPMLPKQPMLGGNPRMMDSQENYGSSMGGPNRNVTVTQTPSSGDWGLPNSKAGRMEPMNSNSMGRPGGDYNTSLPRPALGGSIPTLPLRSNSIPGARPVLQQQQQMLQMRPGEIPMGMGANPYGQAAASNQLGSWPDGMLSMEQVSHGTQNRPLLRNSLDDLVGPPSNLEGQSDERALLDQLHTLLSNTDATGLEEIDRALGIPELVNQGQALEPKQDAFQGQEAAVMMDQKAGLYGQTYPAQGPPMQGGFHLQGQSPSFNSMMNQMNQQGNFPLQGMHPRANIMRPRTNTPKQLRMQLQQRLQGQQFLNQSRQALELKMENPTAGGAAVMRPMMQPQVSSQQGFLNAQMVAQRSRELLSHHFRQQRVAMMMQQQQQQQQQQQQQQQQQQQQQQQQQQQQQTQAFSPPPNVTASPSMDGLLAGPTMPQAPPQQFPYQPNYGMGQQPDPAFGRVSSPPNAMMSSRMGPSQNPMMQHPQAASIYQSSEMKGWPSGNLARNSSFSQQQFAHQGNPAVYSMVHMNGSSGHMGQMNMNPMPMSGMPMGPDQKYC

As for `Cc1noc(C)c1COC(=O)c1cc(F)c(F)cc1Cl`, the inhibition in experiment [1] is 2.84%; in experiment [2], 1.74%.
The corresponding values for `N#Cc1c(NCc2ccccc2)ccnc1Cl` are 27.5% and 15.9%.
The corresponding values for `Cc1cc(C(=O)N2CCN(c3ccccn3)CC2)no1` are 4.36% and -9.5%.
With `Cc1nn(C)c(C)c1CN(C)C(=O)c1cnn2c1NC(c1ccccc1)CC2C(F)(F)F` (stereo unspecified), the inhibition was 21.2% in experiment [1] and 3.17% in experiment [2].
The corresponding values for `CS(=O)c1nc(-c2ccc(Br)cc2)cc(-c2ccccc2)c1C#N` (stereo unspecified) are 43.9% (active) and 26.6%.
With `O=C(NCc1ccc(Cl)cc1)c1cccc(NC(=O)c2ccccc2)c1`, the inhibition in experiment [1] was -5.52%; in experiment [2], 26.9%.
The corresponding values for `CCOC(=O)C(=O)NNc1ccc(C)cc1` are -7.17% and 4.76%.
The corresponding values for `O=C(NN=Cc1cccc(O)c1O)c1ccccc1` are 23.7% and 21.5%.
For `CCCCCCCOC(=O)C[N+](C)(C)CCOC1CC2CCC1(C)C2(C)C` (stereo unspecified), in that order: -17.6% and 9.62%.
Take `CCn1nc(C(=O)OCC(=O)c2ccc3c(c2)OCCO3)c2ccccc2c1=O`: the inhibition was -13.9% in experiment [1] and -5.51% in experiment [2].
For `O=C(NC(=S)Nc1cccc2cnccc12)c1ccccc1`, in that order: 51.4% (active) and 44.1% (active).
The corresponding values for `CCc1ccc(C(=O)COC(=O)c2cncc(Br)c2)cc1` are 10.2% and 7.77%.
With `COCC(C)NS(=O)(=O)c1ccc(C(=O)NC(Cc2ccccc2)c2ccccc2)cc1` (stereo unspecified), the values for the inhibition in experiment [1] and in experiment [2] were 17.7% and 0.32%, respectively.

Broadly, the inhibition is the change of the read-out against control, counted positive when it falls.

The values above are taken from PubChem BioAssay.
